Bioassay records deposited in PubChem BioAssay by ICCB-Longwood Screening Facility, Harvard Medical School.
A selection: hits, their analogues and other compounds. The true share with any hit is near 1.4%.
AID504770 – growth inhibitors of E. coli YBA685 in a screen for V. cholerae RctB (chromosome II replication) inhibitors; E. coli YBA685 rctB-dependent plasmid, OD600 growth, 3 h; stronger effect = lower value; z-score (concentration not given with the values); 130,000 tested, 0.27% active; in the data active = z-score below about -2, passing the limit was not always enough
Mtb MenB inh – inhibitors of Mycobacterium tuberculosis MenB enzyme; MenB enzyme assay, absorbance read-out; 100,000 tested, 0.43% active; AID 540299; inhibition, % (no concentration beside the values); in the data active = inhibition above about 21%, passing the limit was not always enough
Polio RdRp inh – inhibitors of poliovirus RNA polymerase binding and polymerization | poliovirus polymerase elongation, fluorescence polarization; stronger effect = lower value | % elongation, % (compound at 16.7 µg/mL) | 150,000 tested, 0.66% active | AID 588519; in the data active = % elongation below about 90%
Mtb MbtI inh – inhibitors of Mycobacterium tuberculosis siderophore enzyme MbtI; P9WFX0; purified MbtI enzyme, fluorescence intensity read-out; inhibition, % (test concentration not listed); 100,000 tested, 0.89% active; in the data active = inhibition mostly above about 56%, no sharp cut-off; inactive = mostly below about 77%
Target sequence (P9WFX0 whole entry, looked up): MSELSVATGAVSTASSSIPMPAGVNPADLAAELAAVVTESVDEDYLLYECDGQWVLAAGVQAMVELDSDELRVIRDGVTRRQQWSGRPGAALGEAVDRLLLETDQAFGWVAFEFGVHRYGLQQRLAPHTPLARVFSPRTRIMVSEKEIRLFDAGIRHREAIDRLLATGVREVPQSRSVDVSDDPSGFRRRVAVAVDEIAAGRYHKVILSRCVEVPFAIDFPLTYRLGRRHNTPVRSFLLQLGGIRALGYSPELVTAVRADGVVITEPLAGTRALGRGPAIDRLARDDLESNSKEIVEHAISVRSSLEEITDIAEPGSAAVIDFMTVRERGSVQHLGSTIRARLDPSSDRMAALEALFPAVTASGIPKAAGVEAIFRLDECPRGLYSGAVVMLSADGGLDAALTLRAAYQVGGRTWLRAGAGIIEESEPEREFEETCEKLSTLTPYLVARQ
Numbers without * were called inactive; i = inactive; nt = no result given.

SMILES	AID504770	Mtb MenB inh	Polio RdRp inh	Mtb MbtI inh
N#Cc1ccc(NC(=O)c2cc(C3CC3)nn2-c2ccccc2)cc1	-0.35	-8	100	104
CC(C)(C)OC(=O)N1CCC(c2nc3c(nnn3Cc3ccccc3Cl)c(=O)[nH]2)CC1	0.35	-17	104	-10
C1CCN(c2nc(N3CCCC3)nc(N3CCNCC3)n2)C1	0.1	33*	100	-22
O=C(c1cccs1)c1no[n+]([O-])c1C(=O)c1cccs1	-6.5*	-16	95	60
S=C(SN1CCOCC1)N1CCOCC1	-0.55	-69	77*	nt
CC1(C)OC(=O)C(=C2C3C4CC5C3C(=C3C(=O)OC(C)(C)OC3=O)C3C2C4C53)C(=O)O1 (stereo not drawn)	0	-28	98	17
O=Nc1sc2ccc3ccccc3c2c1O	0.1	-5	95	69*
O=Nc1c(O)[nH]c2cc3c(cc12)OCCO3	-0.35	-12	86*	11
c1cncc(-c2nnc(-c3cccnc3)nn2)c1	-1.3	18	66*	nt
O=C(CC(Sc1ccc(Br)cc1)C(=O)O)c1ccc(Cl)cc1 (stereo not drawn)	-1.1	26	85*	nt
O=C(Nc1ccc(N2CCOCC2)cc1)C1=NCCN1	-0.55	-18	63*	-7
COc1ccccc1NC(=O)CSc1nnc(N)s1	nt	nt	83*	nt
O=C(O)CCCC(=O)Nc1ccc(C(=O)N2CCCCC2)cc1	1.6	33*	102	-2
S=c1[nH]ccn1CCc1ccccc1	-0.3	-15	103	nt
CCC(C(=O)NC1CCCC1)N(C(=O)Cn1nnc(-c2ccc(C)cc2)n1)c1ccc2c(c1)OCCO2 (stereo not drawn)	1.8	33*	101	7
CN1C(=O)NC(=O)/C(=C\C=C\c2ccco2)C1=O	-0.15	-268	105	21
Clc1ccccc1C1=NC2=S(O1)OC(c1ccccc1Cl)=N2	0.6	6	96	80*
COc1ccc(/C=C2/C(=O)N(C)c3ccccc32)cc1	0.25	-64	100	17
O=C1c2ccccc2C(=O)N1/N=C/c1ccc(-c2ccccc2Br)o1	-0.35	-22	nt	-3
Cc1cnc(C)c(N(C)C)n1	1.1	31*	57*	70
CN(C)C=Nc1ccc(S(=O)(=O)N(C)c2nccs2)cc1	1.3	-12	99	6
FC(F)(F)CCSc1nnc(-c2cccs2)n1-c1ccccc1	-0.55	-21	105	-22
CCC(=O)Nc1nc(-c2ccc(C)cc2C)cs1	2	nt	nt	nt
O=S(=O)(Cc1ccccc1Cl)NC1CCCCC1	-0.9	-31	101	-10
CCCc1nc2sc3c(c2c(=O)n1N)CCCC3	0.3	33*	100	5
SMILES	AID504770	Mtb MenB inh	Polio RdRp inh	Mtb MbtI inh
O=C1CS/C(=N/c2ccccn2)N1C1CCCCC1	0.45	-16	101	-2
CCOC(=O)c1c(N)sc2c1CN(C(=O)OC)N(C(=O)OC)C2	0.8	21	102	10
C=CCNC(=O)C(C)Sc1ccc(C)cc1 (stereo not drawn)	1.6	-7	103	-3
Cc1cc(Cl)ccc1OCC(=O)Nc1sc2c(c1C#N)CCC2	0.25	-1	80*	nt
CN(N)P(=S)(c1ccccc1)N(C)N	1.4	4	76*	93*
COc1ccccc1CNC(=O)c1ccccc1SC	2.3	-34	103	59*
O=C(OCc1cc(=O)oc2cc(O)ccc12)c1cccnc1Cl	1.6	7	104	-65
O=C(O)CCC(C(=O)O)N1C(=O)/C(=C/C=C/c2ccco2)SC1=S (stereo not drawn)	0.75	-202	89*	11
Oc1ccc(Cl)cc1-c1csnn1	-2.2*	2	100	9
c1cc(CN2CCNCC2)ccn1	0.9	6	100	-8
CCOC(=O)c1c(P(=O)(N2CCOCC2)N2CCOCC2)noc1N	0.7	41*	99	0
Cc1c(NC(=O)c2ccc(Br)o2)cccc1-c1nc2cccnc2s1	-1	12	99	-31
Cc1cccc(NC(=O)C2=Cc3sc(C)c(C)c3CS2)c1C	0.7	-23	101	19
Cc1cccc(NC(=O)c2nc(S(C)(=O)=O)ncc2Cl)c1	nt	nt	103	nt
CC(C)c1nnc(NC(=O)C2CCN(C(=O)c3ccco3)CC2)s1	2.3	-58	105	64
Cc1nc2ccc(N=Cc3ccc(Br)cc3)cc2s1	-2.4*	-12	105	-1
Cn1c(=O)[nH]c2nnc(-c3ccccn3)nc2c1=O	0.95	-52	89*	13
CCc1ccc(C2C(C#N)=C(N)OC(C)=C2C(=O)OC)cc1 (stereo not drawn)	-0.4	6	99	42
Cn1c(SCc2cnc(-c3ccccc3)s2)nnc1C1COc2ccccc2O1 (stereo not drawn)	0.05	-8	102	-11
CCOc1cc(OCC)c(/C=N/O)c(OCC)c1	0.65	nt	nt	nt
CCCCCOc1ccc(NC(=O)Cn2c(-c3cncs3)nc3ccccc32)cc1	nt	nt	89*	nt
CN1C(=O)/C(=c2/[nH][nH]c(=O)/c2=C\C=C\c2ccccc2)C(=O)c2ccccc21	1.8	-14	84*	nt
CCS(=O)(=O)n1nc(-c2ccco2)nc1SC	0.65	-14	96	82*
O=C(NC1CCN(Cc2ccccc2)CC1)c1ccc(Cn2c(=O)c3ccccc3n(Cc3ccc(F)cc3)c2=O)cc1	nt	nt	104	nt
Cc1ccc(S(=O)(=O)N=C2C=CC(=O)C=C2)cc1	-0.5	9	103	96*
SMILES	AID504770	Mtb MenB inh	Polio RdRp inh	Mtb MbtI inh
Cc1cc(=O)oc2cc(OCC(=O)O)ccc12	0.3	-17	105	107
COc1cc(OC)cc(-c2cc3nc(-c4ccccc4)cc(N4CCN(c5ccccc5)CC4)n3n2)c1	-0.25	-5	100	1
CCCOC(=O)c1c(NC(=O)CSc2nc(-c3ccco3)cc(C(F)(F)F)n2)sc(C(=O)N(C)C)c1C	-0.1	-3	99	37
O=C(CSC1=NCCS1)OCN1C(=O)c2ccccc2C1=O	0.5	38*	104	22
Cc1cc2oc(=O)cc(CSc3ncccn3)c2cc1Cl	-3.1*	-21	105	63
CCC(=O)Nc1nc2c(s1)CSc1ccccc1-2	-0.5	-11	100	96*
CCN(CC)CCC(=O)c1ccc(F)cc1	0.8	12	104	nt
Cc1cc(C(=O)Nc2sc3c(c2C#N)CCC3)no1	-0.2	nt	nt	nt
O=C(Cc1ccc(Br)cc1)NN1CCOCC1	1.9	-15	104	-13
Cn1c(Cc2cccs2)nnc1SCc1ccc(C(=O)Nc2ccccc2)cc1	2.5	-27	116	-5
O=C(NC1=NCCS1)c1cc2c(s1)CCC2	-2.4*	nt	103	2
O=C(CO/N=C/c1ccco1)NCc1ccccc1	1	8	110	51*
CCn1c(-c2ccco2)nn(CN(C)Cc2cccc(Cl)c2)c1=S	1.2	11	105	34
O=C(Nc1ccc2c(c1)OCCO2)C1CCCN(S(=O)(=O)Cc2ccccc2)C1 (stereo not drawn)	1.1	56*	101	0
COc1ccc(-c2ccc(CNCCN3CCOCC3)o2)cc1Cl	-0.25	33*	99	3
CN(C)C(=O)CSc1ccccc1C(=O)O	0.8	-17	106	4
CC1(C)C(=O)NCCN1C(=O)CCC(=O)O	-0.35	31*	100	-2
CC(C)(C)c1nn2cnnc2n(NC(=O)Nc2cccc(Cl)c2)c1=O	-3.5*	-9	105	-4
O=C(NCCO)c1cn(Cc2ccccc2)nc1-c1ccccc1	-0.2	4	103	-1
